Data from PubChem BioAssay (NCI).
Compounds without any hit were thinned out: in the full panel of roughly 83,000, 20% have a hit.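 Single-concentration screen, 48 h exposure, 96-well plates. Endpoint: percent growth. Below 10 = active.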 The source made the active and inactive calls.

Assays:
Test in all cases: NCI-60 one-dose screen, 48 h (100 = growth as untreated, 0 = no growth, -100 = all killed)
Settings in all cases: 10 µM
[1] = system: RPMI-8226 leukemia
[2] = system: OVCAR-8 ovarian
[3] = system: OVCAR-5 ovarian
[4] = system: OVCAR-4 ovarian
[5] = system: SK-OV-3 ovarian
[6] = system: IGROV1 ovarian
[7] = system: OVCAR-3 ovarian
[8] = system: HS 578T breast
[9] = system: NCI/ADR-RES ovarian
[10] = system: T-47D breast
[11] = system: BT-549 breast
[12] = system: MDA-MB-435 melanoma
[13] = system: SW-620 colon
[14] = system: MCF7 breast
[15] = system: HCT-116 colon
[16] = system: HCC-2998 colon
[17] = system: KM12 colon

Measured: growth

O=C(C[P+](c1ccccc1)(c1ccccc1)c1ccccc1)C[P+](c1ccccc1)(c1ccccc1)c1ccccc1
active: [1] -40.6% | [2] -42.1% | [3] -94.9% | [4] -55.8% | [5] -3.83% | [6] -69.3% | [7] -92.9% | [8] -5.42% | [9] 1.56% | [10] -45.2% | [11] -89.2% | [12] -80.6% | [13] -71.9% | [14] -69.8% | [15] -93.3% | [16] -83.9% | [17] -75.5%

Cc1ccc(NC(=O)NC2CCCCC2)cc1
inactive: [1] 108% | [2] 106% | [3] 103% | [4] 114% | [5] 95.8% | [6] 105% | [7] 109% | [8] 107% | [9] 110% | [10] 93.2% | [11] 115% | [12] 105% | [13] 108% | [14] 93.8% | [15] 105% | [16] 111% | [17] 101%

COc1ccc2c(c1)-c1c(c3cc(OC)ccc3n(CCN(C)C)c1=O)C2=O
inactive: [3] 46.3% | [5] 28.7% | [8] 25.7% | [10] 63.8% | [11] 64.2% | [12] 21.8% | [16] 34.9%
active: [1] -14.9% | [2] 4.46% | [4] -28.3% | [6] -25.6% | [7] 6.8% | [9] -1.87% | [13] -8.7% | [14] -0.273% | [15] -21.2% | [17] 8.92%

CCN(CC)CCCC(C)Nc1ccc2ccc(Cl)cc2n1 (stereo unspecified)
inactive: [1] 97.3% | [2] 94.4% | [3] 102% | [4] 116% | [5] 104% | [6] 101% | [7] 97.8% | [8] 90.8% | [9] 98% | [10] 93.1% | [11] 96.2% | [12] 109% | [13] 97.9% | [14] 99.6% | [15] 92.2% | [16] 92.8% | [17] 104%

O=C(c1ccc(Cl)cc1Cl)N1CCOCC1
inactive: [1] 95.9% | [2] 104% | [3] 96% | [4] 98.9% | [5] 98.5% | [6] 105% | [7] 109% | [8] 107% | [9] 96.5% | [10] 92.3% | [11] 92.3% | [12] 104% | [13] 102% | [14] 97.6% | [15] 93.8% | [16] 106% | [17] 110%

COc1ccc(-c2nn(-c3cccc(NC(=O)Nc4ccc(Cl)c(C(F)(F)F)c4)c3)cc2-c2ccncc2)cc1Cl
inactive: [3] 39.8% | [4] 21.7% | [5] 16.7% | [6] 15.7% | [8] 33.8% | [11] 11.2% | [13] 17.7% | [16] 37.7%
active: [1] -19.2% | [2] 1.48% | [7] -2.03% | [9] 9.26% | [10] -6.17% | [12] -24.3% | [14] 1.57% | [15] 8.61% | [17] 4%

COc1cc(NC(=O)c2sc3nc4c(cc3c2N)C(O)CCC4)cc(OC)c1 (stereo unspecified)
active: [12] 8.37%
inactive: [1] 88.2% | [2] 97.5% | [3] 100% | [4] 96.6% | [5] 97.4% | [6] 85.7% | [7] 95.3% | [8] 106% | [9] 87.3% | [10] 90.8% | [11] 100% | [13] 66.1% | [14] 50.7% | [15] 84.2% | [16] 78.9% | [17] 69.5%

Oc1[nH]c2ccc(Cl)cc2c1/C=c1/ccc2c(c1)N=C(c1cc(F)cc(F)c1)N=2
active: [7] 7.12% | [12] 1.43% | [14] 5.27%
inactive: [1] 74.4% | [2] 77% | [3] 86.8% | [4] 68.5% | [5] 68% | [6] 53.6% | [8] 63% | [9] 54.2% | [10] 88.4% | [11] 81.9% | [13] 53.8% | [15] 52.2% | [16] 86.2% | [17] 44.4%

Cn1c([N+](=O)[O-])cnc1/C=C1\Oc2ccccc2C1=O
active: [1] -7.1% | [2] -26% | [3] 0.959% | [5] -15.9% | [6] -29.5% | [7] -21% | [8] -21.8% | [9] -5.9% | [11] -28.6% | [12] -86.8% | [13] -36.3% | [14] 1.82% | [15] 1.88% | [16] -73.6% | [17] -17.4%
inactive: [4] 10.5% | [10] 87.3%

Nc1c(C(=O)Nc2cccc(F)c2)sc2nc3c(cc12)C(=O)CCC3
inactive: [1] 43.1% | [2] 63.9% | [3] 38.2% | [4] 57.8% | [5] 25.6% | [6] 44.1% | [8] 29.3% | [9] 13.3% | [10] 42.6% | [11] 48.4% | [13] 31.1% | [14] 11.9% | [15] 29% | [16] 23.4% | [17] 28.9%
active: [7] -3.4% | [12] -43.8%

O=C(Nc1ccc(CO)cc1)c1ccccc1Nc1ccnc(C(F)(F)F)c1
inactive: [1] 89% | [2] 98.3% | [3] 104% | [4] 98.2% | [5] 101% | [6] 101% | [7] 110% | [8] 93.7% | [9] 102% | [10] 86.9% | [11] 104% | [12] 106% | [13] 105% | [14] 97.1% | [15] 101% | [16] 106% | [17] 99.4%

COc1cc(C(=O)N2CCN(c3ccccc3OC)CC2)c(N)cc1OCCCN1CCN(c2ccccc2OC)CC1
inactive: [1] 56.4% | [2] 101% | [3] 81.6% | [4] 77.7% | [5] 75.4% | [6] 77.6% | [7] 77.7% | [8] 99% | [9] 80.1% | [10] 50.9% | [11] 94.4% | [12] 101% | [13] 90.6% | [14] 96% | [15] 81.9% | [16] 101% | [17] 88.4%

O=C1/C(=C/c2ccc([N+](=O)[O-])s2)Oc2ccccc21
active: [1] 0.673% | [2] 2.43% | [3] -56.7% | [4] -86.7% | [6] -72.5% | [7] -60.8% | [10] 2.78% | [11] -83.2% | [12] -58.1% | [13] -61.3% | [14] 1.53% | [15] -45.4% | [16] -71.4% | [17] -58.9%
inactive: [5] 12.3% | [8] 25.7% | [9] 12.3%

CCCC(F)C(=O)O (stereo unspecified)
inactive: [1] 98.4% | [2] 98.2% | [3] 115% | [4] 106% | [5] 98.3% | [6] 107% | [7] 116% | [8] 100% | [9] 108% | [10] 97.7% | [11] 111% | [12] 95.8% | [13] 105% | [14] 97.8% | [15] 102% | [16] 111% | [17] 106%

COc1ccccc1/C=C/C(=O)c1ccccc1
inactive: [2] 61.8% | [3] 105% | [4] 70.2% | [5] 118% | [6] 28.8% | [7] 59.9% | [8] 73.9% | [9] 86.7% | [10] 94.8% | [11] 88.4% | [12] 70.7% | [13] 14.9% | [14] 32.2% | [15] 55.3% | [16] 101% | [17] 27.9%
active: [1] -36.2%

COc1cccc(NC(=O)c2sc3nc4c(cc3c2N)C(O)CCC4)c1 (stereo unspecified)
inactive: [2] 17.5% | [3] 50.3% | [4] 49.1% | [5] 24% | [6] 27.7% | [8] 29.7% | [10] 62.1% | [11] 44.4% | [13] 23.8% | [14] 15.5% | [15] 12.3% | [16] 19.6% | [17] 16.7%
active: [1] 7.49% | [7] -34.6% | [9] 8.86% | [12] -32.5%

O=C(N/N=C/c1ccccc1O)C(O)(c1ccccc1)c1ccccc1
active: [7] 8.52% | [15] 8.42%
inactive: [1] 62% | [2] 60.1% | [3] 73.9% | [4] 26.7% | [5] 66.9% | [6] 43.7% | [8] 74% | [9] 35.9% | [10] 48.1% | [11] 70.3% | [12] 65.2% | [13] 51.1% | [14] 50.7% | [16] 76.3% | [17] 53.7%

O=C(Nc1ccc(CN2CCc3nc4cc(O)c(O)cc4cc32)cc1)c1ccc(Cl)c(Cl)c1
inactive: [1] 103% | [2] 106% | [3] 106% | [4] 117% | [5] 106% | [6] 102% | [7] 104% | [8] 102% | [9] 106% | [10] 88.6% | [11] 101% | [12] 100% | [13] 97.2% | [14] 93.7% | [15] 100% | [16] 112% | [17] 99.9%
